# Source: ChEMBL document CHEMBL3988442, “University of Dundee, Small-Polar-MMV Screening Library” (2021)
# Out of some 48,000 compounds screened, about 13,000 (27%) showed an effect of 50% or more. The list shows a part of the results.
# System: Wolbachia pipientis
# Assay: Anti-Wolbachia Cell-Based Screen
# Format: functional
# Parameters: scale not given: in the data most compounds retested in dose-response had high values
# Conditions: 5 µM
row,SMILES,Percent Effect [%]
1,CCOc1ccccc1C(C(=O)O)N(C)Cc1cc(C)[nH]n1 (stereo not drawn),105.4
2,COc1cccc(OC)c1-c1ccnc2cc(CC(=O)N(C)C)nn12,89.81
3,Cc1cc(C)n(C2CCN(C(=O)CN3C(=O)CSc4ccccc43)C2)n1 (stereo not drawn),-2.821
4,CC(C)[C@H]1COC(=O)N1Cc1noc(-c2ccccc2)n1,-3.7
5,Cc1nnc(CN2CCCC2c2ccc3c(c2)OCCCO3)n1C (stereo not drawn),-16.28
6,Cc1cc(S(=O)(=O)Nc2onc(C)c2C)c(C)s1,-1.825
7,CO[C@H]1CN(C(=O)c2nc(-c3ccccc3)[nH]c2C)CC[C@H]1N,99.21
8,Cc1csc2c(N3CCC(NCCCC4CCOC4)CC3)ncnc12 (stereo not drawn),7.139
9,CCc1ncc2c(n1)CN(c1nccc(C3CCCC3)n1)C2,14.73
10,COc1ccc2c(c1)C1(CCN(Cc3nccs3)CC1)N(C)CC2.O=C(O)C(F)(F)F.O=C(O)C(F)(F)F,6.008
11,CCN(CC)C(=O)N1CCN(C(=O)C2CCCc3[nH]ncc32)CC1 (stereo not drawn),-7.717
12,CCc1nc(CN(C)C2CCN(CCS(C)(=O)=O)C2)no1 (stereo not drawn),2.202
13,Cn1cc(S(=O)(=O)NCC2CCN(C(=O)Oc3ccccc3)CC2)cn1,-5.514
14,O=C(c1ccoc1)N1CCC2(CCCN(c3ncc(F)cn3)C2)C1 (stereo not drawn),105.6
15,CCc1nccn1C1CCCN(C(=O)c2cnn3ccc(C)nc23)C1 (stereo not drawn),-1.055
16,CNS(=O)(=O)CCn1cc(-c2ccc(NC(C)=O)cc2)nn1,-17.97
17,COc1cc(NC(=O)NC2CCCC2)ccc1N1CCOC1=O,8.686
18,CCOc1ccc(CNC2CCCN(c3cccnn3)C2)cc1OC (stereo not drawn),-5.556
19,CN1CCC(C(=O)NCc2nncn2-c2ccccc2)CC1=O (stereo not drawn),-4.452
20,CC(C)(C)CC1CCCN1Cc1nc(-c2ccco2)no1 (stereo not drawn),1.615
21,CCc1c(C)nn(CCNC(=O)c2cnn[nH]2)c1C,-18.26
22,CCCc1cc(C(=O)Nc2nc(SC)ns2)[nH]n1,-43.27
23,CNC(=O)c1cccc(CCNc2ccc(C#N)cn2)c1,-20.96
24,CC(C)CCN1CCN(c2ncnc3nc(N)ccc23)CC1,6.537
25,Cc1nn(C)c(C)c1C1CCCN1C(=O)c1ccc(NC2CC2)nc1 (stereo not drawn),-8.845

row,SMILES,Percent Effect [%]
1,Cc1nc(N2CCCC2)ncc1-c1cc(O)nc(N2CCCC2)n1,3.993
2,CC(NC(=O)c1cccs1)C(=O)NS(=O)(=O)Cc1ccc(C#N)cc1 (stereo not drawn),0.007489
3,CCc1cc(NCCNC(C)=O)nc(N2CCOCC2)n1,-17.29
4,O=C(O)C(F)(F)F.c1cnc(N2CCOCC3(C2)CN(c2nccs2)CCO3)nc1 (stereo not drawn),-52.69
5,Cc1ccnc(C(NC(=O)c2ccc(O)nc2C)C2CC2)n1 (stereo not drawn),19.85
6,Cc1ncsc1C(=O)N(C)Cc1ccc(Br)o1,23.63
7,COc1cccc(CN2CCCCCC2c2cccs2)c1OC (stereo not drawn),128.6
8,CC(C)n1cc(CN2CCCN(C(=O)c3cc(Cl)c[nH]3)CC2)cn1,1.101
9,O=C(O)C(F)(F)F.O=C1CC(c2ccncc2)C2(CCN(C(=O)c3cccs3)CC2)N1 (stereo not drawn),1.39
10,CCc1nc(C2CCCN(C(=O)c3cccc4cn[nH]c34)C2)no1 (stereo not drawn),-7.145
11,O=C1CN(C(=O)c2cc(-c3ccco3)nc3c(Cl)cccc23)CCN1,-11.35
12,CCNc1ncc(C(=O)NCc2csc(-c3ncccn3)n2)cn1,-30.13
13,CS(=O)(=O)N1CCCC(c2nc(-c3ccccc3)c[nH]2)C1 (stereo not drawn),-2.942
14,COc1ccc(C(C)NCCc2ccc(NC(C)=O)cc2)cc1F (stereo not drawn),98.08
15,Cc1ccc(-c2nc(C3CCN(C(=O)c4cnn(C)c4)CC3)no2)cn1,103.5
16,O=C(NCc1nncn1C1CC1)C1(c2ccccc2)CCOCC1,1.62
17,CCOCC(=O)N1Cc2nccn2CC(CN(C)C)C1 (stereo not drawn),110.3
18,c1nc2c(c(N3CCCC(Cn4cncn4)C3)n1)CCC2 (stereo not drawn),-15.31
19,CCC1CN(C(=O)c2ccccc2C#N)CCN1C(C)C (stereo not drawn),-3.955
20,Cc1cnc(CNC(=O)CC2CCc3ccccc32)cn1 (stereo not drawn),1.8
21,CN(Cc1cnn(C)c1)CC1CCCN1c1cccnn1 (stereo not drawn),108.8
22,COCC(C)(CCO)NC(=O)Nc1cccc(F)c1C (stereo not drawn),-3.176
23,CC(C)CN(CC(O)c1ccccc1)C(=O)Nc1nccs1 (stereo not drawn),92.63
24,Cc1cccc(CCC(=O)N2CCCC(c3cc(C(N)=O)[nH]n3)C2)c1 (stereo not drawn),2.373
25,COc1ccc(CN2CC(=O)N(c3ccc(C)cc3)CC2C)cc1O (stereo not drawn),-1.266

row,SMILES,Percent Effect [%]
1,Cc1nn2c(NCC(N)=O)cc(-c3ccccc3)nc2c1C,1.327
2,COc1ccc(Oc2cc(CN)ccn2)cc1,98.96
3,CC(=O)N1CCCC1C(=O)NCCOc1cc(C)cc(C)c1 (stereo not drawn),2.584
4,CCc1ccc(CN2CCC(=O)N(CC3CC3)C(C(C)C)C2)nc1 (stereo not drawn),-6.583
5,COc1ccnc(N2CCN(C(=O)c3ccn(C)c(=O)c3)CC2)n1,101.7
6,Cc1cccc(C(=O)N2C[C@@H]3OCCN(c4ncccn4)[C@@H]3C2)n1.O=C(O)C(F)(F)F.O=C(O)C(F)(F)F,-4.674
7,Cl.c1cnc2c(c1)cc([C@H]1CCCO1)n2CCN1CCOCC1,-5.726
8,Cc1cnn(CC2CCCCN2C(=O)CN(C)C2CC2)c1 (stereo not drawn),4.023
9,c1cnc2[nH]c(C3CCCC3)c(CN3CCCCC3)c2c1,61.56
10,COc1ccccc1CNC(Cn1cncn1)c1ccccc1 (stereo not drawn),-4.346
11,CCCc1nc(C(=O)N2CCn3nc(C(=O)OC)cc3C2)cs1,111.4
12,Cc1nc(Nc2ncccn2)cc(C2CCCN2Cc2ncc[nH]2)n1 (stereo not drawn),97.78
13,COCCCN(CCOC)C(=O)Nc1ccccc1-n1cccn1,144.2
14,CCN1CC(CN(C)c2cc(C)nc(N)n2)Oc2ccccc21 (stereo not drawn),10.5
15,Cc1ccc(N2Cc3c(CN(C)C)nn(C)c3C2)nn1,-4.068
16,O=C(CC1CCCC1)N1CCC(c2nnc(-c3ccccn3)o2)CC1,116.1
17,Cc1[nH]c2c(F)cccc2c1CC(=O)NCCCc1csc(N)n1,-2.894
18,CN(Cc1ccsc1)C(=O)Nc1ccc(S(C)(=O)=O)nc1,-1.265
19,COc1cnc(N2CC(N3CCOCC3)C2)nc1-c1ccnn1C,-5.867
20,CCc1nsc(N2CCCN(C(=O)COc3ccccc3)CC2)n1,6.055
21,CCN(C)C[C@@H]1CN(S(=O)(=O)c2ccc(C#N)cc2)C[C@@H]1CO,-9.397
22,CN(C)CCN1CCOCC2(C1)CN(Cc1ccco1)CCO2.O=C(O)C(F)(F)F.O=C(O)C(F)(F)F.O=C(O)C(F)(F)F (stereo not drawn),27
23,N#CCCN(CC1CC1)S(=O)(=O)c1cccc(Cl)c1,-14.4
